# From PubChem
# ClpP mod = qHTS Assay for Activators of ClpP | purified B. subtilis ClpP, FRET peptide cleavage, 20 min | hit rate 1.9% among 340,000 | ATP-dependent Clp protease proteolytic subunit (Bacillus subtilis (strain 168)), P80244 | AID 651965, 2013 | Potency, µM (doses to about 57.5 µM); active = well fitted falling curve with a large enough effect; inconclusive = small, poorly fitted or top-dose-only effect; inactive = no such curve, though single readings can be large or run the other way; also: the source files actives as falling curves though it sought activators and does not explain the sign; nearly all actives have a fitted effect of over 65% in size
# Target sequence (P80244 whole entry, looked up): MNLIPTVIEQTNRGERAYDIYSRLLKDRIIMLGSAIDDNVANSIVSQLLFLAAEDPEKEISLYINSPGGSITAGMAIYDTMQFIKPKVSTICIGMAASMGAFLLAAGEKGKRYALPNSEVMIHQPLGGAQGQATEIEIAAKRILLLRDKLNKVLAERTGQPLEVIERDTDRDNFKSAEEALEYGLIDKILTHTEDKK
#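 ClpP 10 microg/mL final, pH 8 Tris/KCl buffer with BSA, glycerol, Tween-20; compound pinned in; FRET-FV substrate; RT 20 min; Ex320/Em430; ΔFRET vs ADEP 5.8 microM, DMSO, no enzyme.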
# PINK1 modulator = changes PINK1 expression. PINK1 immunofluorescence, high-content cytometry, 24 h. hit rate 0.2% among 410,000. Potency, µM (series often up to 76.6 µM), most hits filed as activators. AID 624263; active = well fitted activation curve with a large enough effect; inconclusive = small, poorly fitted or top-dose-only effect; cell line not stated here; also: nearly all actives have a fitted effect of over 65% in size
#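 Fluorescence from anti-PINK1 antibody, together with nuclear and cell stains, was scanned on a laser-scanning cytometer. Before staining, stable-line cells were incubated 24 hours with compounds at 5 concentrations; primary antibody 12 h at 10 degrees C.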
# VP16 counter = Gal4-VP16 reporter inhibition counter-screen | Drosophila S2 Gal4-VP16 UAS-luciferase, luminescence, 20 h | Potency, µM (top dose mostly 53.6 µM), actives largely listed as inhibitors | hit rate 3.5% among 310,000;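 also: Gal4-VP16 expression switched on by copper sulfate through the metallothionein promoter; nearly all actives have a fitted effect of over 50% in size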
# Epigenetic reg = derepresses silenced GFP reporter in murine cells; murine LDR cells, GFP reporter derepression, 30 h; Potency, µM (highest dose often 53.9 µM), most hits filed as activators; hit rate 0.2% among 280,000; also: nearly all actives have a fitted effect of over 60% in size
#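 In this reporter-derepression format, murine cells bearing a silenced integrated CMV-GFP locus incubate with test compound (30 h, 37 C), then are washed and imaged; fluorescent objects of 20–120 um count as induced cells.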
# Sfp PPTase inh = Sfp phosphopantetheinyl transferase inhibition; Q9F4F7; Biochemical Sfp PPTase activity, qHTS; Potency, µM, most hits filed as inhibitors; hit rate 3.5% among 310,000;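 also: the enzyme is Sfp with the accession as filed and its product quenches rhodamine fluorescence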
#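 Fluorescence-quenching assay with 15 nM Sfp, 5 uM rhodamine-CoA and 12.5 uM BHQ-2-labelled ybbR peptide in pH 7.6 Hepes/MgCl2 buffer. Enzyme was pre-incubated with compound for 15 min at room temperature. Rate was taken from the 30-min fluorescence change (525/598 nm).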
# RORgamma inh = ROR gamma (mouse) transcription inhibition; P51450; Drosophila S2 Gal4-RORgamma UAS-luciferase reporter, 20 h; Potency, µM (doses to about 53.6 µM), usual class: inhibitors; hit rate 5.4% among 310,000; AID 2551; also: nearly all actives have a fitted effect of over 60% in size
#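 Schneider cells (Drosophila), stable Gal4 DBD–ROR gamma + UAS-luc; 1 hr cmpd preincubation; Cu2+ induction 700 uM final; 20 hr ambient; luminescence.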
# A number is an active result; 0 = inactive; ? = inconclusive; - = not tested or not shown; ! = not active in a repeat; [ ] = remark or other dose. A selection: hits, their analogues and other compounds. The true share with any hit is near 8.1%. Unless noted, calls follow the shape of the dose curve; as a rule, active = well fitted curve in the direction sought with a large enough effect; inconclusive = small, poorly fitted or top-dose-only effect, or another doubt; inactive = no such curve, though single readings can be large; an effect the other way counts as inactive or inconclusive.
SMILES,ClpP mod,PINK1 modulator,VP16 counter,Epigenetic reg,Sfp PPTase inh,RORgamma inh
O=C(NCc1ccco1)c1ccc(S(=O)(=O)N2CCCCC2)cc1,0,0,0,0,0,0
Cc1ccccc1NC(=S)NC(C)C(c1cccs1)N1CCOCC1 (centres undefined),0,0,22µM,0,0,2.8µM
COc1cc(NC(=S)Nc2ncccc2C)cc(OC)c1OC,0,0,0[10 µM],0[10.1 µM],50.1µM,12.6µM
N#CC1=C(N)Oc2c(ccc3ccccc23)C1c1cccs1 (centres undefined),0,0,0,0,50µM,0
O=c1c(-c2ccc(O)cc2)coc2cc(O[C@@H]3O[C@H](CO)[C@H](O)[C@H](O)[C@H]3O)ccc12,-,-,0,-,0,0
CCOC(=O)c1c(-c2cccc3ccccc23)csc1NC(=O)C1C2CCC(O2)C1C(=O)O (centres undefined),0,0,0,0,0,0
COc1cc(=O)n2c(c1C(=O)NC(C)c1ccco1)CCN(Cc1ccccc1Cl)CC2 (centres undefined),-,0,-,-,-,-
O=C(N/N=C/c1ccc(-c2ccc(Br)cc2)o1)c1ccc2c(c1)OCO2,-,0,10µM,0,0,3.5µM
CCc1nc2c(c(=O)[nH]1)C1(CCCC1)Cc1ccccc1-2,0,0,0,0,0,0
O=C(NC(=S)N1CCCCC1)C12CC3CC(CC(C3)C1)C2,0,0,13µM,0,0,7.1µM
O=C(Cc1ccc(NC(=O)N2CCCCc3ccccc32)cc1)NCc1ccccc1Br,0,0,-,0,-,-
CCCCC(=O)OCCNC(=O)c1cc2ccccc2oc1=O,25µM,0,0,0,0,0
Fc1ccc2[nH]c(-c3cccs3)cc2c1,11µM,0,-,0,-,-
Cc1cc(N2CCN(c3ccc(F)cc3)CC2)n2nc(-c3ccc(Cl)cc3)nc2n1,0,0,-,0,-,-
COc1ccccc1NC(=O)C(=O)N1N=C(C(C)C)CC1(O)C(F)(F)F (centres undefined),0,-,?,0,0,10µM
COC(=O)c1ccc(Cl)cc1NC(=O)/C=C/c1ccc(C)o1,-,0,?,0,25µM,?
Cc1cc(C)cc(N(C(=O)Cn2nnc3ccccc32)C(C(=O)NCc2ccco2)c2ccncc2)c1 (centres undefined),0,0,0,0,45µM,0
COC(=O)c1ccc(/C=C/c2nc3ccccc3c(=O)[nH]2)cc1,-,0,?,-,0,?
COc1cc(CNc2ccc(N3CCCC3)cc2)cc(Cl)c1OC,-,0,0,0,14µM,0
O=C(NC(=S)Nc1cccnc1)c1cccs1,0,0,0,0,56µM,10µM
COc1ccc(CN2CCOc3ccc(CN4CCC(Oc5cccnc5)CC4)cc3C2)cc1C,-,0,-,-,-,-
O=C(CC1N=C2c3ccccc3N=C(SCC(=O)Nc3ccccc3F)N2C1=O)NCc1ccc2c(c1)OCO2 (centres undefined),0,0,-,0,-,-
CCCN(CCC)CC(O)CN(c1ccccc1)S(=O)(=O)c1ccc(C)cc1 (centres undefined),0,0,0,0,0,0
O=C(NN1CCOCC1)c1cc(-c2cccs2)nc2ccccc12,10µM,0,0,0,0,0
Cn1nccc1C(=O)NCC1CCC2(CCN(Cc3ccc(-c4ccc(Cl)cc4)o3)CC2)O1 (centres undefined),-,0,-,-,-,-
SMILES,ClpP mod,PINK1 modulator,VP16 counter,Epigenetic reg,Sfp PPTase inh,RORgamma inh
O=C(COc1nnc2ccccn12)N1CCN(S(=O)(=O)c2ccccc2)CC1,32µM,0,-,-,-,-
CCOc1ccc(C(c2c(O)cc(C)n(CCOC)c2=O)N2CCN(c3ccccc3F)CC2)cc1 (centres undefined),0,0,-,0,-,-
COc1ccc(NC(=S)NC(=O)c2cc3ccccc3o2)c(OC)c1,0,?,0,-,0,8.9µM
Cc1sc2nc(SCC(=O)c3cc(C)n(CC4CCCO4)c3C)n(C(C)C)c(=O)c2c1C (centres undefined),0,0,11µM,0,0,?
Cc1cc(NCCCN2CCOCC2)n2ncc(-c3ccccc3)c2n1,0,0,0,0,0,0
Cn1c(=O)c(C(=O)COC(=O)c2cc(-c3ccco3)nc3ccccc23)c(N)n(Cc2ccccc2)c1=O,-,-,0,0,32µM,0
COc1ccc(SCCN2CCN(CCc3ccccc3)CCC2=O)cc1,-,-,?,-,0,10µM
COc1ccc2c(c1)C(=O)[C@H](O)[C@@H](c1ccc(OC)c(Br)c1)O2,0,?,13µM!,0,0,7.1µM
COc1ccc(-c2csc(NC(=S)NC(=O)c3cccs3)n2)cc1Br,0,0,11µM,0,0,4.5µM
CCn1cc(S(=O)(=O)c2ccccc2)c(=O)c2cc(F)c(N3CCCCCC3)cc21,32µM,0,-,0,-,-
Cc1ccc(-c2nnc(N3CCN(C(=O)c4ccco4)CC3)c3ccccc23)cc1,0,0,?,0,0,0
O=C(NCc1ccccn1)Nc1cccc(F)c1,0,0,?,-,0,0
CCOC(=O)c1c(NC(=O)c2cc(=O)c3cc(C)cc(C)c3o2)sc(C)c1C,0,0,-,0,-,-
O=C(CCC(=O)N1CCSc2ccccc21)Nc1ccc(Cl)cc1,0,0,-,0,-,-
COC(=O)c1cc(Cl)c(NC(=O)/C=C/c2ccc(Cl)cc2Cl)cc1OC,0,14µM!,0[0.365 µM],0,0,0
CCOC(=O)C(C)Sc1nnc(-c2ccccc2O)n1-c1ccc(C)cc1 (centres undefined),0,0,5.6µM,0,0,3.2µM
Cc1cnc(NC(=O)CSc2nnc(COc3c(C)cccc3C)o2)s1,0,0,?,0,0,11µM
Nc1ccc2c(c1)C(=O)c1ccccc1C2=O,0,0,0,-,-,?
COC(=O)CCC(=O)Nc1cc(OC)c(OC)cc1Cc1nccc2cc(OC)c(OC)cc12,-,0,0,-,0,0
